Experimental data published in PubChem BioAssay (Tox21).
Values joined by “and” are separate entries in the source; they are usually repeats but may differ in a detail not shown here. Equal values may be shown once. Results filed as inconclusive are left out. Where a call stands in place of a potency, no number is given. Some compounds were tested as several samples or in several runs, with calls that do not always agree. Active and inactive are the calls of the source. Unless noted, the call rests on the fitted dose curve; in most records, active means well fitted curve in the direction sought with a large enough effect in the repeat runs; inconclusive means weak or mixed curves; inactive means no such curve, though single readings can be large; an effect the other way counts as inactive or inconclusive.

Assays:
[1] = molecular target: Progesterone receptor (Homo sapiens) (UniProt P06401); assay: qHTS assay to identify small molecule agonists of the progesterone receptor (PR) signaling pathway (AID 1346784; calls by dose curve; further: nearly all actives have a fitted effect of over 30% in size)
Sequence of Progesterone receptor (Homo sapiens) (P06401 whole entry, looked up): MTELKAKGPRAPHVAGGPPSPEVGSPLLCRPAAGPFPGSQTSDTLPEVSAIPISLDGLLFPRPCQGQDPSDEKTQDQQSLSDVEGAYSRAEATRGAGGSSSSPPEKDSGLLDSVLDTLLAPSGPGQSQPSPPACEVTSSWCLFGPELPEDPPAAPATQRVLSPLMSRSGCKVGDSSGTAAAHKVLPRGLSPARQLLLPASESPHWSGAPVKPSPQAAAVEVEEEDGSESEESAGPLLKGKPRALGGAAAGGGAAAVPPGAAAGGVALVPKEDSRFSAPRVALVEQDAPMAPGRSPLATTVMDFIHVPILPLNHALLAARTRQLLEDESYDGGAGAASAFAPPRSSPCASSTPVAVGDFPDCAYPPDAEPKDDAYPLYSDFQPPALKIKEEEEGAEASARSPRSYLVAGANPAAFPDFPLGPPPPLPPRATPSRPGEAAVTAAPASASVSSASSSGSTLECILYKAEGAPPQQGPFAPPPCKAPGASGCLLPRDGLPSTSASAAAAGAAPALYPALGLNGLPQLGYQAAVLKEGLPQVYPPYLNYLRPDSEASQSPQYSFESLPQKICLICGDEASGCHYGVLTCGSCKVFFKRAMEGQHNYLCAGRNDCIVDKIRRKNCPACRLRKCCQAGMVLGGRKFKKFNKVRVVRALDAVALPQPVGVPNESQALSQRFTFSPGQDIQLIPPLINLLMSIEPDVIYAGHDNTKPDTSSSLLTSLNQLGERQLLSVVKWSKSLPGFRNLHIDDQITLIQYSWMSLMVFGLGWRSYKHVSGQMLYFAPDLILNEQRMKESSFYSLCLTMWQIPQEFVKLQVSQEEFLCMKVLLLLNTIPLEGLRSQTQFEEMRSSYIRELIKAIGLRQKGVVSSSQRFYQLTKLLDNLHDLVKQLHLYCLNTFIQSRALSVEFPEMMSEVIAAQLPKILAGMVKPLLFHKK
How it was run: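 The screen uses PR-UAS-bla HEK 293T cells in charcoal-stripped serum (2%). Compounds are applied for 16 hr at 37C after a 6 hr pre-incubation, and reporter activity is detected with a FRET beta-lactamase substrate after 2 hr at room temperature.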

[2] = molecular target: Progesterone receptor (Homo sapiens) (UniProt P06401); assay: qHTS assay to identify small molecule antagonists of the progesterone receptor (PR) signaling pathway (AID 1346795; active means well fitted inhibition curve with a large enough effect in the signal ratio in the repeat runs, not every such curve was filed as active; the % refers to the signal ratio; further: potency means the concentration at half of the fitted maximal effect)
How it was run: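 After 6 hr plating at 37C in 2% stripped-serum medium, PR-UAS-bla HEK293T cells got compounds, then 1 nM R5020. Sixteen hours later, LiveBLAzer substrate was applied for 2 hr at room temperature and fluorescence was recorded.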

[3] = qHTS assay to identify small molecule antagonists of the progesterone receptor (PR) signaling pathway - cell viability counter screen (AID 1346798); further: nearly all actives have a fitted effect of over 50% in size; further: potency means the concentration at half of the fitted maximal effect
How it was run: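 Viability was determined by ATP-based luminescence (CellTiter-Glo) in PR-UAS-bla HEK293T cells cultured in 2% charcoal-stripped serum and incubated 16 hr with compounds under R5020 stimulation.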

[4] = qHTS assay to identify small molecule agonists of the progesterone receptor (PR) signaling pathway - cell viability counter screen (AID 1346799; calls by dose curve; further: nearly all actives have a fitted effect of over 45% in size; further: potency means the concentration at half of the fitted maximal effect)
How it was run: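 Viability was scored by ATP luminescence (CellTiter-Glo, 30 min, room temperature) in the same wells used for the reporter readout, after 16 hr compound exposure of PR-UAS-bla HEK293T cells.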

[5] = qHTS assay to identify small molecule antagonists of the TGF-beta/Smad signaling pathway - cell viability counter screen (AID 1346824); further: nearly all actives have a fitted effect of over 50% in size; further: potency means the concentration at half of the fitted maximal effect
How it was run: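 Cytotoxicity counter-screen run in the same wells as the beta-lactamase Smad reporter read: CellTiter-Glo luminescence after 30 min at room temperature. HEK 293T SBE-bla cells had 5 hr compound exposure at 37 C with TGF-beta1 (0.25 ng/mL stock).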

[6] = qHTS assay to identify small molecule agonists of the TGF-beta/Smad signaling pathway - cell viability counter screen (AID 1346829); further: top concentration of the series differs between compounds; nearly all actives have a fitted effect of over 45% in size
How it was run: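 In parallel with the Smad reporter read, viability of HEK 293T cells stably carrying SBE-bla is quantified by ATP luminescence following 5 hr compound treatment.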

[7] = Human pregnane X receptor (PXR) small molecule agonists, qHTS cell viability counter screen (AID 1346977); further: nearly all actives have a fitted effect of over 50% in size; further: potency means the concentration at half of the fitted maximal effect
How it was run: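 HepG2 cells stably carrying the PXR-Luc reporter are cultured with 5% charcoal-stripped FBS and treated with compounds for 24hr. CellTiter-Fluor is added at 23hr and fluorescence is read after 1hr.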

[8] = qHTS assay to identify small molecule agonists of the TGF-beta/Smad signaling pathway (AID 1346859; active means well fitted activation curve with a large enough effect in the signal ratio in the repeat runs, not every such curve was filed as active; the % refers to the signal ratio; further: series mostly up to about 77 µM)
How it was run: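 Dual-wavelength fluorescence (460/530 nm emission) quantified beta-lactamase expression under the Smad binding element in HEK 293T cells following 5 hr compound treatment at 37 C.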

[9] = molecular target: Thyrotropin-releasing hormone receptor (Homo sapiens) (UniProt P34981); assay: qHTS assay to identify small molecule antagonists of the thyrotropin-releasing hormone receptor (TRHR) signaling pathway (AID 1346877; active means well fitted inhibition curve with a large enough effect in the repeat runs, not every such curve was filed as active; further: series mostly up to about 51 µM)
Sequence of Thyrotropin-releasing hormone receptor (Homo sapiens) (P34981 whole entry, looked up): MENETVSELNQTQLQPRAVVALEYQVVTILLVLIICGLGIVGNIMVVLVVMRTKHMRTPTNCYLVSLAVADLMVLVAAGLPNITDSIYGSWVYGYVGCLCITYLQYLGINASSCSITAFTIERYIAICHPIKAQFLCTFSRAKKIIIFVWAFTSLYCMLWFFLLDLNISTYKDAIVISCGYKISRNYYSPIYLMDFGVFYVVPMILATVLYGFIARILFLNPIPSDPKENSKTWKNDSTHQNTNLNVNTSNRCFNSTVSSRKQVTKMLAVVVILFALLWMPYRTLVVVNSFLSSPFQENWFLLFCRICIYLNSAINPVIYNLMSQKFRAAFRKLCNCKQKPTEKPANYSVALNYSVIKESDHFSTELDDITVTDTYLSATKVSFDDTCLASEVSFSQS
How it was run: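 Antagonist mode: after a 5 min room-temperature compound exposure, cells were stimulated with 1 nM (final) TRH. Dye-loaded TRHR-HEK293 cells were used, and calcium-dependent fluorescence was followed for 3 min, with 15-point titrations run in triplicate.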

[10] = molecular target: Thyrotropin-releasing hormone receptor (Homo sapiens) (UniProt P34981); assay: qHTS assay to identify small molecule agonists of the thyrotropin-releasing hormone receptor (TRHR) signaling pathway (AID 1346891; calls by dose curve;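 further: HEK293 cells expressing TRHR with calcium dye readout; series mostly up to about 58 µM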)
How it was run: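 Kinetic fluorescence (3 min, 1 s intervals) reported intracellular calcium after compound transfer onto TRHR-Hek293 cells pre-loaded with dye for 2 h at 37 °C.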

| SMILES | Potency [1] | Potency [2] | Potency [3] | Potency [4] | Potency [5] | Potency [6] | Potency [7] | outcome [8] | Potency [9] | Potency [10] |
| --- | --- | --- | --- | --- | --- | --- | --- | --- | --- | --- |
| CCCC[P+](CCCC)(CCCC)CCCC | inactive | inactive | inactive | inactive | inactive | inactive | inactive | – | – | – |
| Cc1cc(C)nc(NS(=O)(=O)c2ccc(N)cc2)n1 | inactive | inactive | inactive | inactive | inactive | inactive | inactive | inactive | inactive | inactive |
| COc1cccc(O)c1O | inactive | inactive | – | inactive | inactive | inactive | – | inactive | inactive | inactive |
| O=CC(=O)c1ccccc1 | inactive | inactive | inactive | inactive | inactive | inactive | inactive | inactive | inactive | inactive |
| CN(C)C(=O)Nc1ccc(Cl)c(Cl)c1 | inactive | inactive | inactive | inactive | inactive | – | inactive | inactive | inactive | inactive |
| CN(C)CCOC(C)(c1ccccc1)c1ccccn1 (configuration not stated) | inactive | inactive | inactive | inactive | inactive | inactive | inactive | inactive | – | – |
| CCOC(N)=O | inactive | inactive | inactive | inactive | inactive | – | inactive | inactive | inactive | inactive |
| O=C1O[C@H]([C@@H](O)CO)C(O)=C1O | inactive | inactive | inactive | inactive | inactive | – | inactive | inactive | – | – |
| CC12CCC(CC1)C(C)(C)O2 | inactive | inactive | inactive | inactive | inactive | inactive | inactive | inactive | inactive | inactive |
| CS(=O)(=O)OCCCCOS(C)(=O)=O | inactive | inactive | inactive | inactive | inactive | inactive | inactive | inactive | inactive | inactive |
| Cc1c(C(=O)O)c(O)cc2c1C(=O)c1c(O)c([C@@H]3O[C@H](CO)[C@@H](O)[C@H](O)[C@H]3O)c(O)c(O)c1C2=O | inactive | inactive | inactive | inactive | inactive | inactive | 11.2 µM (active) and 13.7 µM (active) and 23.7 µM (active) | inactive | inactive | inactive |
| COc1ccc2c(c1)c(CC(=O)O)c(C)n2C(=O)c1ccc(Cl)cc1 | inactive | inactive | inactive | inactive | inactive | – | inactive | – | – | – |
| Nc1c(N=Nc2ccc(-c3ccc(N=Nc4cc(S(=O)(=O)O)c5ccccc5c4N)cc3)cc2)cc(S(=O)(=O)O)c2ccccc12 | inactive | inactive | inactive | inactive | inactive | – | 8.63 µM (active) | inactive | – | – |
| CC(=O)Nc1c(I)c(NC(C)=O)c(I)c(C(=O)O)c1I | inactive | inactive | inactive | inactive | inactive | – | inactive | inactive | – | – |
| CC(C)NCC(O)c1ccc(O)c(O)c1 (configuration not stated) | inactive | inactive | inactive | inactive | inactive | – | inactive | inactive | inactive | inactive |
| NS(=O)(=O)O | inactive | inactive | inactive | inactive | inactive | – | inactive | inactive | – | – |
| Nc1c2c(nc3ccccc13)CCCC2 | inactive | inactive | inactive | inactive | inactive | inactive | 54.5 µM (active) | inactive | inactive | inactive |
| CCCCCCCCCCCCCCCC[N+](C)(C)Cc1ccccc1 | inactive | inactive | 24.8 µM (active) | 10 µM (active) and 12.4 µM (active) and 6.68 µM (active) | 56.7 µM (active) and 49.8 µM (active) | – | – | inactive | inactive | inactive |
| C[C@](N)(Cc1ccc(O)c(O)c1)C(=O)O | inactive | inactive | inactive | inactive | inactive | inactive | inactive | inactive | inactive | inactive |

| SMILES | Potency [1] | Potency [2] | Potency [3] | Potency [4] | Potency [5] | Potency [6] | Potency [7] | outcome [8] | Potency [9] | Potency [10] |
| --- | --- | --- | --- | --- | --- | --- | --- | --- | --- | --- |
| C=C(C)C(=O)OCC(C)O (configuration not stated) | inactive | inactive | inactive | inactive | inactive | – | inactive | inactive | – | – |
| CC(=O)CC(c1ccccc1)c1c(O)c2ccccc2oc1=O (configuration not stated) | inactive | inactive | inactive | inactive | inactive | inactive | inactive | inactive | – | – |
| CCCCC1(COC(=O)CCC(=O)O)C(=O)N(c2ccccc2)N(c2ccccc2)C1=O | inactive | inactive | inactive | inactive | inactive | inactive | inactive | inactive | inactive | inactive |
| Cc1cccc(C)c1 | inactive | inactive | inactive | inactive | inactive | inactive | inactive | inactive | inactive | inactive |
| Cn1c(=O)c2c(ncn2C)n(C)c1=O | inactive | inactive | inactive | inactive | inactive | inactive | 39.8 µM (active) and inactive | inactive | – | – |
| CN(C)CCOC(c1ccccc1)c1ccccc1 | inactive | inactive | inactive | inactive | inactive | inactive | inactive | inactive | inactive | inactive |
| O=C1NC(=O)C(c2ccccc2)(c2ccccc2)N1 | inactive | inactive | inactive | inactive | inactive | – | inactive | inactive | inactive | inactive |
| OC[C@H]1O[C@H](O[C@]2(CCl)O[C@H](CCl)[C@@H](O)[C@@H]2O)[C@H](O)[C@@H](O)[C@H]1Cl | inactive | inactive | inactive | inactive | inactive | – | inactive | inactive | inactive | inactive |
| NS(=O)(=O)c1cc2c(cc1Cl)NCNS2(=O)=O | inactive | inactive | inactive | inactive | inactive | inactive | inactive | inactive | inactive | inactive |
| CCN(CC)C(=O)c1cccc(C)c1 | inactive | inactive | inactive | inactive | inactive | inactive | inactive | inactive | – | – |
| CNNCc1ccc(C(=O)NC(C)C)cc1 | inactive | inactive | – | inactive | inactive | inactive | inactive | inactive | inactive | inactive |
| CC(C)C(=O)Nc1ccc([N+](=O)[O-])c(C(F)(F)F)c1 | inactive | 25 µM (active) | – | inactive | inactive | – | 50.1 µM (active) and inactive | inactive | inactive | inactive |
| NC(CO)(CO)CO | inactive | inactive | – | inactive | inactive | inactive | inactive | inactive | inactive | inactive |
| Nc1ccc(S(N)(=O)=O)cc1 | inactive | inactive | – | inactive | inactive | – | inactive | inactive | inactive | inactive |
| O=S1(=O)OC(c2ccc(O)cc2)(c2ccc(O)cc2)c2ccccc21 | inactive | inactive | – | inactive | inactive | – | 24.3 µM (active) and 30.6 µM (active) and 9.44 µM (active) | inactive | inactive | inactive |
| COc1ccc(CN(CCN(C)C)c2ccccn2)cc1 | inactive | inactive | – | 42.8 µM (active) and 28.2 µM (active) and inactive | inactive | inactive | inactive | inactive | inactive | inactive |
| O=c1[nH]cc(F)c(=O)[nH]1 | inactive | inactive | – | 28.3 µM (active) and inactive | inactive | inactive | inactive | inactive | inactive | inactive |
| CCCCCCCC(=O)OCC(COC(=O)CCCCCCC)OC(=O)CCCCCCC | inactive | inactive | – | inactive | inactive | inactive | inactive | inactive | inactive | inactive |
| NC(=O)c1cccnc1 | inactive | inactive | – | inactive | inactive | inactive | inactive | inactive | – | – |
